Laboratory results taken from PubChem BioAssay (NCATS).
Records with an inconclusive call do not appear. Unmarked numbers belong to inactive results. Calls of active or inactive are those of the source. The call rests on the fitted dose curve; in most records, active means well fitted curve in the direction sought with a large enough effect in the signal ratio; inconclusive means small, poorly fitted or top-dose-only effect, or a change in a side signal; inactive means no such curve, though single readings can be large or run the other way; the % refers to the signal ratio.

target: Tumor necrosis factor (Homo sapiens) (UniProt P01375); experiment: qHTS assay to identify small molecules that stimulate Tumor Necrosis Factor-alpha (TNF-alpha) secretion (AID 651757); conditions: Human cells, HTRF 665/615 ratio; series mostly up to 92.2 µM; activation (TNF-alpha secretion): at the top concentration; further: 0% is about no effect
Description: National Center for Advancing Translational Sciences [NCATS]
NIH Chemical Genomics Center [NCGC]
National Institutes of Environmental Health Sciences [NIEHS]
National Toxicology Program [NTP]
Tumor Necrosis Factor-alpha (TNF-alpha), a secreted cytokine, plays an important role in inflammatory diseases and immune disorders. TNF-alpha, a 17 kDa cytokine, is mainly secreted by activated macrophages and monocytes in response to several inflammatory and immunological stimuli. To study the effect of environmental chemicals on TNF-alpha secretion, a homogeneous TNF-alpha assay was developed using Time Resolved fluorescence (HTRF) technology based on Time Resolved Fluorescent Resonance Energy Transfer (TR-FRET) (Leister et al., Current Chemical Genomics, 5:21-29, 2011). This assay allows measuring TNF-alpha secreted from the cells in a 1536-well plate format.
THP-1 cells were dispensed at 3000 cells/5ul/well in 1536-well white solid plates. After addition of 23 nl of compound, positive controls and DMSO only, the assay plates were incubated at 37 C for 17 hrs, followed by addition of 5 uLof mixture of cryptate labeled and XL665 labeled anti-TNF-alpha antibodies. After the assay plates were incubated at room temperature for 3 hr, the plates were measured by an EnVision plate reader.

Tumor necrosis factor (Homo sapiens), sequence (P01375 whole entry, looked up): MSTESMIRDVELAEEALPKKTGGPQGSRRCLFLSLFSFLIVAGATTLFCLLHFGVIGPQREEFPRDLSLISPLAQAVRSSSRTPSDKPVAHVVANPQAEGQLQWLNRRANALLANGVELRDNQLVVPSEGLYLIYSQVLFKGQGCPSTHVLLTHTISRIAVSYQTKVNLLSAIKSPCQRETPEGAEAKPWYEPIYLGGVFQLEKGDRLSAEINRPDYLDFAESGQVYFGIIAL

Q: Which “activation (TNF-alpha secretion)” value does the source give for `O=C(OCC(COC(=O)c1ccccc1)(COC(=O)c1ccccc1)COC(=O)c1ccccc1)c1ccccc1` here?
A: -0.146%

Q: For `C=CC(=O)OCC(CO)(COC(=O)C=C)COC(=O)C=C`, which “activation (TNF-alpha secretion)” value is on record?
A: 0.988%

Q: For `C=CC(=O)OCCOCCOC(=O)C=C`, which “activation (TNF-alpha secretion)” value is on record?
A: 0.511%

Q: For `CC/C(=C(\c1ccccc1)c1ccc(OCCN(C)C)cc1)c1ccc(O)cc1`, which “activation (TNF-alpha secretion)” value is on record?
A: 0.0829%

Q: `Cc1cc(O)c(C(C)(C)C)cc1Sc1cc(C(C)(C)C)c(O)cc1C` was tested. Which “activation (TNF-alpha secretion)” value did it give?
A: 0%

Q: `CCCCCC/C(C=O)=C\c1ccccc1` was tested. Which “activation (TNF-alpha secretion)” value did it give?
A: -0.0639%

Q: Which “activation (TNF-alpha secretion)” value does the source give for `C/C=C1\C(=O)C[C@H]2[C@@H]3CCC4=CC(=O)CC[C@]4(C)[C@H]3CC[C@]12C` here?
A: 0.68%

Q: Which “activation (TNF-alpha secretion)” value does the source give for `Cc1cccc(O)c1C` here?
A: 0.0695%

Q: How did the “activation (TNF-alpha secretion)” value turn out when `c1cc(OCC2CO2)cc(OCC2CO2)c1` (stereo unspecified) was run?
A: 1.76%

Q: With `O=C=Nc1ccc(Cc2ccc(N=C=O)cc2)cc1` as the compound, how does the “activation (TNF-alpha secretion)” value read?
A: -0.324%

Q: How did the “activation (TNF-alpha secretion)” value turn out when `O=Cc1ccc(Cl)c(Cl)c1` was run?
A: -0.533%

Q: For `CN1[C@H]2CC(OC(=O)[C@H](CO)c3ccccc3)C[C@H]1[C@H]1O[C@H]12` (stereo partly specified), which outcome is on record?
A: inactive

Q: `ClC1=C(Cl)C(Cl)(Cl)C(Cl)=C1Cl` was tested. Which “activation (TNF-alpha secretion)” value did it give?
A: 0.239%

Q: With `CCCCCCCC[N+](CCCCCCCC)(CCCCCCCC)CCCCCCCC` as the compound, how does the “activation (TNF-alpha secretion)” value read?
A: 0.244%

Q: Which “activation (TNF-alpha secretion)” value does the source give for `Oc1ccc2cc(SSc3ccc4cc(O)ccc4c3)ccc2c1` here?
A: 2.58%

Q: For `C=C(C)c1ccccc1`, which “activation (TNF-alpha secretion)” value is on record?
A: -0.356%
